# Shown are actives, neighbours in structure and some others; about 10% of the full set was active somewhere.
# JMJD2A Tudor: JMJD2A Tudor domain (human) inhibition; O75164; AlphaScreen JMJD2A-Tudor / H3K4me3 peptide binding; AID 504339; Potency, µM (titrated, usually from 114 µM), for the others: at the top dose activity change, negative = inhibition, most hits filed as inhibitors; 390,000 compounds, 4.4% hits; note: potency is the fitted concentration of half-maximal effect; % is set by controls: 0 for no effect and ±100 for the full control effect; nearly all actives have a fitted effect of over 50% in size
# HP1b binding inh: inhibitors of HP1-beta chromodomain binding to methylated histone tails | P83916 | AlphaScreen HP1-beta / biotin-H3K9me3 peptide binding | 390,000 compounds, 0.56% hits | Potency, µM (titrated, usually from 114 µM), for the others: top-dose activity change, negative = inhibition, hits mostly inhibitors; note: potency is the fitted concentration of half-maximal effect; nearly all actives have a fitted effect of over 70% in size
# Target sequence (P83916 whole entry, looked up): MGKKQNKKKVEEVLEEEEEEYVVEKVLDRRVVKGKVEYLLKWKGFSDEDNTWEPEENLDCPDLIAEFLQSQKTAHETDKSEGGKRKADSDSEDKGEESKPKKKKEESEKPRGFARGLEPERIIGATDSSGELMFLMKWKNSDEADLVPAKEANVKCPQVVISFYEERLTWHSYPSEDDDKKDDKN
#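 HP1-beta protein (50 nM final) preincubated 30 min at room temperature with biotinylated H3(1-18)K9me3 peptide (50 nM) in PBS pH 7.4, 0.01% Tween-20, then compound added for 30 min. AlphaScreen streptavidin donor/nickel chelate acceptor beads (10 ug/mL final), 30 min dark, luminescence read.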
# CtBP-E1A inh: blocks the CtBP interaction with E1A | activity change, % (no concentration beside the values) | AlphaScreen GST-E1A/His-CtBP binding, 1536-well; stronger effect = lower value | AID 651724 | 340,000 compounds, 0.49% hits; in the data active = activity change below about -65%; inconclusive = mostly about -30% to -63%; note: % is set by controls: 0 for no effect and ±100 for the full control effect
#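 Homogeneous bead-based format: GST-tagged E1A captured on glutathione donor beads, His-tagged CtBP on nickel acceptor beads; compounds precede bead addition by 2 h at 37 °C.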
# Six1-Eya2 inh: inhibitors of human Six1/Eya2 interaction; AlphaScreen GST-Six1/His-Eya2 binding, biochemical; stronger effect = lower value; activity change, % (no concentration beside the values); 360,000 compounds, 0.56% hits; AID 651725; in the data active = activity change below about -65%; inconclusive = mostly about -30% to -63%; note: % is set by controls: 0 for no effect and ±100 for the full control effect
#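 Compounds are tested against tagged Six1 and Eya2 proteins bridged by glutathione donor and nickel acceptor beads; after a one-hour incubation at 37 °C without light, AlphaScreen emission is recorded.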
# G9a block: G9a (human) methyltransferase inhibition | Q96KQ7 | G9a H3K9 monomethylation, AlphaScreen, 2 h | Potency, µM (highest dose often 102 µM), inactives show at the top dose activity, negative = inhibition, actives largely listed as inhibitors | 350,000 compounds, 8.8% hits; note: potency is the fitted concentration of half-maximal effect; % is set by controls: 0 for no effect and ±100 for the full control effect; nearly all actives have a fitted effect of over 75% in size
# Target sequence (Q96KQ7 913-1193 limits assumed): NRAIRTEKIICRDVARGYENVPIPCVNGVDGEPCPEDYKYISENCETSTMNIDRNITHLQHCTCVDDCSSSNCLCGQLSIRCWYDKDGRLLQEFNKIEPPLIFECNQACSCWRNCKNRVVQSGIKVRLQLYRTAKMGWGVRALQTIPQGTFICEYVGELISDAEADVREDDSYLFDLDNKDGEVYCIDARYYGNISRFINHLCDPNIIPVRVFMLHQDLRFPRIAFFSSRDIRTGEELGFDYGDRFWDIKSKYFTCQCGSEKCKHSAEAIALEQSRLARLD
#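 Readings reflect AlphaScreen signal from monomethyl-H3K9 antibody detection. HMT at 20 nM; substrate b-H3K9 500 nM; cofactor SAM 20 uM; 2 h RT reaction; compounds tested as titrations in qHTS with 15 min preincubation.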
# BAZ2B block: inhibitors of human BAZ2B bromodomain; 360,000 compounds, 4.4% hits; Q9UIF8; Potency, µM (series often up to 114 µM), for the others: at the highest dose activity change, negative = inhibition, actives largely listed as inhibitors; AlphaScreen BAZ2B-H3K14Ac peptide displacement; note: potency is the fitted concentration of half-maximal effect; % is set by controls: 0 for no effect and ±100 for the full control effect; nearly all actives have a fitted effect of over 60% in size
#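 BAZ2B (50 nM) with biotin-H3(5-23)K14Ac peptide (50 nM) in PBS pH 7.4, 0.01% Tween-20, preformed 30 min, then compound 30 min at room temperature; top concentration 110uM. AlphaScreen streptavidin donor/nickel chelate acceptor beads (10 ug/mL final), 20 min dark, signal read.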
# * = called active by the depositor; ? = inconclusive; . = no result given; [ ] = another dose, or the depositor's remark. Unless noted, calls come from the whole dose curve; as a rule, active = well fitted inhibition curve with a large enough effect; inconclusive = small, poorly fitted or top-dose-only effect; inactive = no such curve, though single readings can be large or run the other way.
SMILES,JMJD2A Tudor,HP1b binding inh,CtBP-E1A inh,Six1-Eya2 inh,G9a block,BAZ2B block
Nc1cccc(C2=Nc3cccc4cccc(c34)N2)c1,-3%,20%,7,-3,25µM*,-6%
COCCCN1C(=O)c2ccccc2CC1(C)C(=O)NC1CCCCC1 (configuration not stated),0%,27%,.,.,1%[59 µM],1%
CC(OC(=O)c1ccccc1NCCO)C(=O)NCC(=O)Nc1ccc(F)c(F)c1F (configuration not stated),10%,16%,15,-15,28µM*,-2%
Cc1ccc(S(=O)(=O)Nc2nc3ccccc3nc2N2CCN(c3ccccc3F)CC2)cc1,-29%,12%,3,-7,-49%[59 µM],?
N#Cc1ccccc1OCC(=O)OCC(=O)c1ccc2c(c1)NC(=O)CO2,3%,32%,7,6,50µM*,6%
COc1ccc(C2NC(=O)NC3=C2CCc2ccccc23)cc1 (configuration not stated),-6%,-1%,-4,-10,?,-4%
CCOC(=O)Cn1c(=O)cc(C)c2ccccc21,13µM*,?,.,-3,13%[59 µM],-1%
CN1/C(=C/c2cccc[n+]2C)Sc2ccccc21,?,47%,3,-2,25µM*,?
Cc1ccc2nc(CSc3nc(C)ccc3C#N)[nH]c2c1,?,22%,-20,-21,2.8µM*,-1%
CCCCNc1nc2c(-c3cccc(C)c3)nnn2c2ccccc12,-13%,49%,.,.,0%[59 µM],1%
O=C(CCc1ccccc1)Nc1nnc(-c2ccccn2)o1,20µM*,9%,-19,-25,?,50µM*
CCOC(=O)C1CCN(c2cc3c(cc2NC(=O)c2ccc(Cl)cc2)n(C)c(=O)n3C)CC1,-10%,31%,.,.,-30%[59 µM],?
COc1ccsc1NC(=O)OCc1ccc(Cl)cc1,?,-16%,.,-4,50µM*,?
Cc1cc(N2C(=O)C(O)=C(C(=O)c3cc4ccccc4o3)C2c2ccc([N+](=O)[O-])cc2)no1 (configuration not stated),-28%,6%,.,-4,45µM*,?
c1ccc(N2CCN(c3ncnc4[nH]ncc34)CC2)cc1,-19%,-18%,.,.,-14%[59 µM],-7%
COc1ccc(CC(=O)NNC(=O)c2ccc(NC(C)=O)cc2)cc1,-11%,-17%,-4,19,45µM*,-15%
CCOC(=O)c1[nH]c2c(c1Cc1ccccc1OC)C(=O)CC(c1ccc(OCC)cc1)C2 (configuration not stated),-5%,22%,.,.,0%[59 µM],-4%
COc1cc(Nc2nc(SCc3ccccc3Cl)nc3ccccc23)cc(OC)c1,-1%,45%,.,.,21%[59 µM],4%
O=C(Cn1c(N2CCN(c3ccccc3)CC2)nc2ccccc21)c1ccccc1,-5%,14%,-5,-5,50µM*,-11%
CC1CCN(c2nc3ccc(C(=O)NCc4ccccc4Cl)cc3s2)CC1,4%,36%,.,.,14%[59 µM],-2%
COc1cc(C(F)(F)F)c(C(=O)NCc2cccc(Cl)c2)cn1,10%,46%,12,7,79µM*,4%
COc1ccc(Cc2nn3c(Cn4nnc5ccccc54)nnc3s2)cc1,89µM*,?,-3,2,1.6µM*,-38%
O=C(COc1ccccc1F)Nc1ccccc1C(=O)OCc1cc(=O)n2nc(C3CC3)sc2n1,0%,41%,.,.,3%[12.7 µM],-3%
NC(=O)c1ccc(Nc2nc(C(N)c3ccccc3Cl)cs2)cc1 (configuration not stated),.,.,-21,-7,.,.
CCOC(=O)c1c(C)oc2c1C(=O)c1ccccc1C2=O,-28%,-3%,-14,-2,13µM*,?
CC(C)OC(=O)c1cccnc1SCc1cc(=O)n2ccccc2n1,-8%,54%,5,3,50µM*,-8%
CCCCC(CC)C(=O)Nc1ccc(Nc2ccccc2)cc1 (configuration not stated),?,-25%,-14,-23,?,?

# From PubChem
